In PubChem BioAssay AID463082 (The Scripps Research Institute Molecular Screening Center, 2010):
The campaign covered roughly 330,000 compounds. About 4,900 (1.5%) were called active.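 The calls were made as follows: active = inhibition above the mean inhibition across the screen plus 3 SD (cut at about 25% in these data); inactive = the rest.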 Only a selection was taken, and actives are over-represented in it overall.

Biological target: Platelet-activating factor acetylhydrolase (Homo sapiens) (UniProt Q13093)
Sequence (Q13093 whole entry, looked up): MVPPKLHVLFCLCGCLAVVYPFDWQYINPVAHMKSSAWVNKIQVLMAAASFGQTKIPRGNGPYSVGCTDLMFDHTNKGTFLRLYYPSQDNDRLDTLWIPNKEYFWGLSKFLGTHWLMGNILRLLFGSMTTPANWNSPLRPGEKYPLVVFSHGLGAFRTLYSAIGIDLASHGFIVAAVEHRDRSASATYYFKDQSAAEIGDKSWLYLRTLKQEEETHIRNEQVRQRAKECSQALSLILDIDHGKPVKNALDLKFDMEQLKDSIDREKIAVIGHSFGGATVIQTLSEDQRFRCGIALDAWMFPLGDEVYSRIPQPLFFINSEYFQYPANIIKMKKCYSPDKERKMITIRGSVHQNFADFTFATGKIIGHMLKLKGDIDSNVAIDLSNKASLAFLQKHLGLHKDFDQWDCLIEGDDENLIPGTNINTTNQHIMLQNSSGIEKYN
Assay: inhibition of plasma PAF acetylhydrolase – biochemical, fluorescence polarization, human, primary screen (AID 463082);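 also: inhibitors block binding of the rhodamine activity-based probe so polarization drops; 0% = enzyme with DMSO and 100% = wells lacking pPAFAH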
Conditions: recombinant pPAFAH, FP-rhodamine probe fluorescence polarization; at 3.39 µM; active compounds read high

Compound	inhibition
COc1ccc(OC)c(-n2c(-c3ccn[nH]3)n[nH]c2=S)c1	-4.65% (inactive)
Cc1cc(F)ccc1S(=O)(=O)Nc1ncnc2scc(-c3ccc(F)cc3)c12	30.3% (active)
N/C(=N\S(=O)(=O)c1ccc(Cl)cc1)N1CCOCC1	7.38% (inactive)
C/C(=N\NC(=O)COc1ccc(C)cc1[N+](=O)[O-])c1ccc2c(c1)OCCO2	4.11% (inactive)
COc1ccccc1C(CNC(=O)c1cccc(NS(=O)(=O)c2ccc(Br)cc2)c1)N(C)C (stereo not drawn)	4.01% (inactive)
Cc1cc(S(=O)(=O)NC2CCCCC2)ccc1OCC(=O)NCc1cccnc1	8.28% (inactive)
CN(C(=O)COC(=O)c1cc(-c2ccco2)nc2ccccc12)C1CCS(=O)(=O)C1 (stereo not drawn)	30.1% (active)
CC1=C/C(=N\OS(=O)(=O)c2ccccc2)C=CC1=O	0.71% (inactive)
Cc1ccc2cc(/C=N/NC(=O)[C@@H]3CCCN3)c(Cl)nc2c1	3.82% (inactive)
O=C1C(=O)N(CCCO)C(c2ccccc2)/C1=C(\O)c1ccc(Br)cc1 (stereo not drawn)	2.67% (inactive)
Cc1ccc(-n2c(C)cc(/C=N\NC(=O)CC(=O)NC(C)C)c2C)cc1	1.94% (inactive)
Cc1sc2nc(CSCC(=O)NC3CCCCC3)[nH]c(=O)c2c1C	9.75% (inactive)
O=C(Nc1ccccc1)c1ccc2nsnc2c1	-5.05% (inactive)
O=C(COc1coc(CN2CCN(c3ccccc3)CC2)cc1=O)N1CCc2ccccc21	-5.69% (inactive)
CCCn1nc(C(=O)OCc2nc(N)nc(Nc3ccccc3C)n2)c2ccccc2c1=O	-2.36% (inactive)
CC(=O)Nc1ccc(S(=O)(=O)Nc2ccc(N3CCCCC3)cc2)cc1	27.6% (active)
COc1cc(CNC2CCCC2)c(Br)cc1OCc1ccccc1	1.42% (inactive)
COc1ccc(/C=C/C(=O)c2cc(Br)ccc(=O)c2O)cc1	40.7% (active)
COCCNC(=O)Nc1ccc2nc(-c3ccco3)c(-c3ccco3)nc2c1	75.6% (active)
CCCCNC(=O)C1CCC(=O)N1CCc1ccccc1 (stereo not drawn)	3.82% (inactive)

Compound	inhibition
Cc1ccc(S(=O)(=O)N2CCN(CC(=O)N/N=C/c3cc([N+](=O)[O-])ccc3Cl)CC2)cc1	3.66% (inactive)
CCN1CC=C2C(C#N)=C(N)C(C#N)(C#N)[C@H](c3ccoc3)[C@H]2C1	25.2% (active)
COc1ccc(C(CNC(=O)c2cccc(S(=O)(=O)Nc3ccccc3Cl)c2)N2CCOCC2)cc1 (stereo not drawn)	-3.75% (inactive)
Cc1ccc(S(=O)(=O)NC2CCCCCC2)cc1	9.54% (inactive)
COc1ccc(C2C(C#N)=C(N)Oc3cc(N)ccc32)cc1OC (stereo not drawn)	26% (active)
O=C(Nc1ccc(F)cc1)N1CCCC(c2nc3c(nnn3Cc3ccccc3Cl)c(=O)[nH]2)C1 (stereo not drawn)	1.47% (inactive)
COc1cccc(C(=O)N2CCCC(CCC(=O)NCc3ccc(F)c(F)c3)C2)c1 (stereo not drawn)	1.9% (inactive)
CCn1c(Cc2cccs2)nnc1SCC(=O)c1ccc(C)cc1	9.49% (inactive)
O=C1COc2ccc(C(=O)COC(=O)c3cccnc3Cl)cc2N1	3.48% (inactive)
COc1ccc(NS(=O)(=O)c2ccc(O)c(C(=O)OCC(=O)NC3CCCCC3)c2)cc1	26.9% (active)
CC(=O)Nc1ccc(S(=O)(=O)Nc2ccc(N3CCOCC3)c(F)c2)cc1	5.29% (inactive)
CC(=O)N1CCN(C(=O)c2cccc(S(=O)(=O)Nc3ccc(C)cc3)c2)CC1	19.9% (inactive)
CCOC(=O)CNC(=O)/C(=C\c1ccc(F)cc1)NC(=O)c1ccccc1	-2.32% (inactive)
C/C=C/C(=O)OCc1csc(CC(=O)Nc2ccccc2C)n1	-0.07% (inactive)
Cc1cccc(C)c1N1CCN(S(=O)(=O)N2CCCCC2)CC1	0.66% (inactive)
Cc1cc(C)cc(NS(=O)(=O)c2ccc(F)cc2)c1	5.58% (inactive)
CC(C)C[C@H](NC(=O)N1CCn2c1nc1ccccc12)C(=O)NC1CC1	1.86% (inactive)
O=C(N/N=C/c1c[nH]c2ccccc12)c1cc2ccccc2o1	15.3% (inactive)
CC(C)N1CCC(=NNc2ccc([N+](=O)[O-])cc2S(=O)(=O)N2CCOCC2)CC1	5.77% (inactive)
CC(C)N(C(=O)[C@H]1C[C@H](CC(=O)NC(C)(C)C)C(=O)N2CCc3c([nH]c4ccc(Cl)cc34)[C@]12C)C(C)C	3.29% (inactive)

Compound	inhibition
COc1ccc(NC(=O)c2cc(-c3ccc(C)o3)nc3ccccc23)cc1	11.4% (inactive)
Cc1noc(C)c1NC(=O)Nc1ccc2c(c1)C(=O)N([C@H](C)CO)C[C@H](C)[C@@H](CN(C)C(=O)Nc1ccc(C(F)(F)F)cc1)O2	-10.3% (inactive)
Cc1cccc(C)c1Nc1nnc(SCC(=O)NCCCN2CCCC2=O)s1	1.62% (inactive)
CCc1cccc(C)c1NC(=O)CSc1nnc(-c2ccco2)n1N	-2.12% (inactive)
CC1=NNC(=O)C1CCC(=O)N/N=C(\C)c1ccc(Cl)cc1 (stereo not drawn)	3.21% (inactive)
CN1CCN(c2ccc(S(=O)(=O)N3CCCCC3)cc2NC(=O)Cc2ccccc2F)CC1	-3.62% (inactive)
NC(=O)c1c(NC(=O)CSc2nnc(-c3ccco3)n2N)sc2c1CCCC2	24.9% (active)
CCc1cccc(C)c1NC(=O)COC(=O)CNC(=O)c1cccs1	-1.56% (inactive)
Cc1ccc(S(=O)(=O)NCc2csc(C)n2)c(C)c1	57.6% (active)
CCN(Cc1ccccc1)C(=O)Cc1ccc(OC)c(S(=O)(=O)N2CCOCC2)c1	-1.51% (inactive)
O=C(COc1ccccc1)N1CCN=C1SCc1cccc(F)c1	4.42% (inactive)
CN(CC(=O)Nc1c(Cl)cccc1Cl)C(=O)CC1OC(=O)c2ccccc21 (stereo not drawn)	1.34% (inactive)
O=c1nc2s/c(=C\c3ccco3)c(=O)n2nc1Cc1ccccc1	25.7% (active)
O=C(CC1C(=O)NCCN1CC(c1ccccc1)c1ccccc1)NCCc1cn[nH]c1 (stereo not drawn)	7.44% (inactive)
CN1C(=O)/C(=C/c2ccco2)SC1=Nc1cccc(C(=O)O)c1	25.1% (active)
COc1ccc(/C=C/C(=O)N2CCCC2)cc1OC	0% (inactive)
CN(C(=O)COC(=O)Cc1ccccc1[N+](=O)[O-])C1CCS(=O)(=O)C1 (stereo not drawn)	-1.36% (inactive)
CCOC(=O)c1c(C)oc2cc(Br)c(OCC(N)=O)cc12	-0.28% (inactive)
